The results in this text go back to PubChem BioAssay (NCI).

The panel holds about 79,000 compounds, 15% with a hit somewhere; the sample as a whole holds those more often. A number with no mark means an inactive call. Activity calls are given as the source filed them. Rule as the data show it: active = growth inhibition above about 70%; inactive = the rest. Where a SMILES comes first, the peptide text is derived from it. [ ]: non-standard residue; d: D form. The star is where a group is joined. ξ: configuration not given here. ξD = NC(CC(=O)O)C(=O)O; Boc = CC(C)(C)OC(=O)*; Aib = CC(C)(N)C(=O)O; OtBu = CC(C)(C)O*; tBu = CC(C)(C)*

Assay [1] is described as follows: NCI Yeast Anticancer Drug Screen. Data for the rad50 strain (AID 155).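 Also: 0% = growth of vehicle-only cultures of the same strain.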 To be noted: S. cerevisiae rad50 strain growth inhibition; at 50.0 µM; hits give high values. The procedure, abridged: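 Growth of the mutant yeast was measured after compound exposure and referenced to vehicle-treated cultures.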
Assay [2] can be described thus: NCI Yeast Anticancer Drug Screen. Data for the mec2-1 strain (AID 157). To be noted: S. cerevisiae mec2-1 strain, at 50.0 µM, hits give high values. In short, it runs like this:
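Yeast mec2-1 mutant treated with compound. Readout: growth inhibition vs vehicle controls.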

Assay [3] is described as follows: NCI Yeast Anticancer Drug Screen. Data for the sgs1 mgt1 strain (AID 161).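 Also: 0% = growth of cultures given vehicle only.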 The note with it: S. cerevisiae sgs1 mgt1 strain, at 50.0 µM, hits give high values. The procedure, abridged:
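Genetically altered yeast, compound exposure, growth inhibition relative to vehicle.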

Assay [4] can be described thus: NCI Yeast Anticancer Drug Screen. Data for the cln2 rad14 strain (AID 165).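 Also: 0% = growth equal to vehicle treated cultures.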 The note with it: S. cerevisiae cln2 rad14 strain, at 50.0 µM, hits give high values. In short, it runs like this:
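cln2 rad14 yeast strain; compound exposure; growth inhibition read vs vehicle controls.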

The nature of assay [5]: NCI Yeast Anticancer Drug Screen. Data for the bub3 strain (AID 167). The note with it: S. cerevisiae bub3 mutant strain, at 50.0 µM, hits give high values. The procedure, abridged: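 Whole-cell yeast assay. The mutant strain was incubated with compounds, and growth inhibition was determined by comparison with vehicle-treated cells.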
Assay [6] in a line: NCI Yeast Anticancer Drug Screen. Data for the mlh1 rad18 strain (AID 175). To be noted: S. cerevisiae mlh1 rad18 strain growth inhibition; at 50.0 µM; hits give high values. The procedure, abridged: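 Yeast w/ defined DNA-repair lesions; compound exposure; growth vs vehicle controls → % inhibition.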

Take `CC(c1ccccc1)n1cnc2c(N(CCO)CCO)ncnc21` (stereo unspecified): the growth inhibition is 2.5% in assay [1]; -1.6% in assay [2]; 9.45% in assay [3]; -4.05% in assay [4]; 9.85% in assay [5]; 11.7% in assay [6].

On to `CC(OC(C)(C)C)C(NC(=O)C(N)CCCCNC(=O)OC(C)(C)C)C(=O)NC(Cc1ccccc1)C(=O)O` (stereo unspecified) (H-Lys(Boc)-Thr(tBu)-Phe-OH; configuration not given here), for which the growth inhibition in assay [1] was -37.3%; in assay [2], -11.6%; in assay [3] it was -39.4%; in assay [4], -14.8%; in assay [5] it was -5%; in assay [6], -15%.

Turning to `Cc1sc2[nH]c(=O)oc(=O)c2c1C`, the growth inhibition in assay [1] was 44%; in assay [2] it was -10.1%; in assay [3] it was 36.2%; in assay [4], 30.1%; in assay [5], 10.5%; in assay [6], 55.8%.

Turning to `CN(N)C(=O)Nc1cccc(Cl)c1`, the growth inhibition in assay [1] is 13.1%; in assay [2], 8.55%; in assay [3] it was 16.4%; in assay [4], -5.25%; in assay [5], 2.7%; in assay [6] it was 17.3%.

With `O=C(O)c1cscn1.O=C(O)c1cscn1.[I][Pt][I]`, the growth inhibition in assay [1] is 5.75%; in assay [2], 3.55%; in assay [3] it was 13.9%; in assay [4] it was -17.1%; in assay [5], 0.9%; in assay [6] it was 48%.

Consider `CCCC(=O)Nc1ccc(OCC)cc1`, for which the growth inhibition in assay [1] is -9.5%; in assay [2], -4.1%; in assay [3], -11.8%; in assay [4] it was -49.5%; in assay [5], -18.8%; in assay [6], -16.6%.

With `CN(CC#N)CC#N`, the growth inhibition is 19% in assay [1]; 9.6% in assay [2]; 8.75% in assay [3]; -1.6% in assay [4]; 20.1% in assay [5]; 0.3% in assay [6].

As for `O=S(=O)(O)c1ccc(S)cc1`, the growth inhibition is 2.7% in assay [1]; 1.55% in assay [2]; 16.7% in assay [3]; -6.5% in assay [4]; -31% in assay [5]; 1.6% in assay [6].

Take `CCCCN(CCCC)CCC(O)c1cc(-c2ccc(C(F)(F)F)cc2)nc(-c2ccc(C(F)(F)F)cc2)c1` (stereo unspecified): the growth inhibition in assay [1] was 24.3%; in assay [2], -4.9%; in assay [3] it was -37.6%; in assay [4] it was -8.7%; in assay [5], -55.6%; in assay [6] it was -41.2%.

Consider `COc1cc(OC)c(C(C)=O)cc1OC`, for which the growth inhibition in assay [1] is -9.2%; in assay [2], -13.9%; in assay [3] it was -3.15%; in assay [4] it was -2.8%; in assay [5], 6.3%; in assay [6], 6.7%.

As for `O=C1OC(c2ccccc2)=N/C1=C\c1ccco1`, the growth inhibition is -2.95% in assay [1]; -19.3% in assay [2]; -24.4% in assay [3]; 19.6% in assay [4]; -22.2% in assay [5]; 23.6% in assay [6].

Turning to `COC(=O)C(C)(C)NC(=O)C(C)(C)NC(=O)C(CC(=O)OC(C)(C)C)NC(=O)OC(C)(C)C` (stereo unspecified) (Boc-[ξD](OtBu)-[Aib]-[Aib]-OMe), the growth inhibition in assay [1] is -29.3%; in assay [2], -16.1%; in assay [3], -21.1%; in assay [4], -7.4%; in assay [5], -18.4%; in assay [6], -28.7%.

As for `NC(CSCC(=O)O)C(=O)O` (stereo unspecified), the growth inhibition was -19.8% in assay [1]; -3.85% in assay [2]; 1.15% in assay [3]; -20.6% in assay [4]; 16.1% in assay [5]; -5.9% in assay [6].

Regarding `CC1=C(C(=O)Nc2ccccc2C)C(c2ccc(N(C)C)cc2)C(C(=O)Nc2ccccc2C)=C(C)N1`, the growth inhibition in assay [1] was -27%; in assay [2] it was -20%; in assay [3] it was -17.4%; in assay [4] it was -11.2%; in assay [5] it was -8.95%; in assay [6] it was -13.8%.

With `CC(C)(C)c1ccc(C(O)(c2ccc(C(C)(C)C)cc2)c2ccc(C(C)(C)C)cc2)cc1`, the growth inhibition in assay [1] is 12.8%; in assay [2], -3.85%; in assay [3], -22.2%; in assay [4] it was 8.25%; in assay [5], -19.9%; in assay [6], -34.3%.

Regarding `CSc1cc2c(cc1N)C(=O)c1ccccc1-2`, the growth inhibition in assay [1] was 12.5%; in assay [2], 2.45%; in assay [3], 7.4%; in assay [4], -24.1%; in assay [5] it was -13.1%; in assay [6], 12.9%.

For the compound `O=C(/C=C/c1ccccc1)N(Cc1ccccc1)c1ccccc1`, the growth inhibition is 94.3% (active) in assay [1]; 96.7% (active) in assay [2]; 96.7% (active) in assay [3]; 93.5% (active) in assay [4]; 95.2% (active) in assay [5]; 95.6% (active) in assay [6].

On to `CCCCCCCCCCCCNCC(O)c1cc(-c2ccccc2)nc2c(Cl)cc(Cl)cc12` (stereo unspecified), for which the growth inhibition in assay [1] was 8.1%; in assay [2], 8.9%; in assay [3] it was 31.9%; in assay [4] it was 29.1%; in assay [5] it was -8%; in assay [6] it was 26.5%.

Turning to `OCCCCCCCCCCCBr`, the growth inhibition in assay [1] was 28.4%; in assay [2], 4.05%; in assay [3], -3.1%; in assay [4], -27.1%; in assay [5], 9.4%; in assay [6] it was 17.1%.

As for `CC1(C(=O)N2c3ccccc3C=CC2C#N)CC2C=CC1C2` (stereo unspecified), the growth inhibition was -19.9% in assay [1]; 4.6% in assay [2]; 1.9% in assay [3]; 7.6% in assay [4]; -2.4% in assay [5]; -15.9% in assay [6].

As to `CCOc1ccccc1C(=O)Oc1ccc(C)cc1`, the growth inhibition in assay [1] is -4.6%; in assay [2], -19.2%; in assay [3], 7.1%; in assay [4], -3.85%; in assay [5], -5.5%; in assay [6], 24.1%.
